# Screening results as filed in PubChem.
# Shown are actives, neighbours in structure and some others; about 2.9% of the full set was active somewhere.
# ADAM10 inh: inhibits human ADAM10 | O14672 | recombinant ADAM10, EDANS/DABCYL FRET peptide cleavage, 3 h | inhibition, % at 7 µM | 0.62% of 370,000 active | AID 720582;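 active = inhibition above a per-campaign cutoff equal to the mean of compounds falling between control-based bounds plus 3 SD, cut at about 20% in these data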;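 also: 0% = DMSO wells while the 100% control is not disclosed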
# PLC-gamma1 inh: inhibitors of human phospholipase C gamma1. purified PLC-gamma1, fluorogenic substrate, fluorescence. inhibition, % at 12.2 µM. 0.84% of 370,000 active. AID 720700; in the data active = inhibition above about 9.5%
# ADAM17 inh: inhibits human ADAM17; AID 720648; inhibition, % at 6.95 µM; recombinant ADAM17, EDANS/DABCYL FRET peptide cleavage; 0.83% of 370,000 active;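 active = inhibition above the mean of compounds lying between control limits plus 3 SD, set per campaign, cut at about 8.5% in these data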;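 also: 0% = DMSO-only wells as the low control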
# Target sequence (P78536 215-824 limits assumed): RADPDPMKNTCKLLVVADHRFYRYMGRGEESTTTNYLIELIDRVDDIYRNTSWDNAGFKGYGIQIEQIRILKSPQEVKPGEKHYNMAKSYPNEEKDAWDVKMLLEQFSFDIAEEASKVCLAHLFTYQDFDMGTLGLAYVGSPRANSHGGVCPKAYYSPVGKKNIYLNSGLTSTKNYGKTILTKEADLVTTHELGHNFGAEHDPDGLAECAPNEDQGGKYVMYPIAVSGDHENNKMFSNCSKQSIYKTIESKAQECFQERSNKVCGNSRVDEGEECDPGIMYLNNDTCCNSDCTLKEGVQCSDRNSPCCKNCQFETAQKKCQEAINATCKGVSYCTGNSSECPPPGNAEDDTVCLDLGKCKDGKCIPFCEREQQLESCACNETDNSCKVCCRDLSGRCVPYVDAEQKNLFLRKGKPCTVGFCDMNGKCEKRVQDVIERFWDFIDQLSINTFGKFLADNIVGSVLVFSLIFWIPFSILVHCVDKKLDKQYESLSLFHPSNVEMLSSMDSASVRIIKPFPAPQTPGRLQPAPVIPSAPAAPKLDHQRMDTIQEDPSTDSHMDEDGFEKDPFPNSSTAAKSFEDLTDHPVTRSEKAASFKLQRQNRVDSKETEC
# PLC-beta3 inh: PLC-beta3 (human) inhibition, primary screen; AID 720704; Purified PLC-beta3, fluorogenic substrate, fluorescence; inhibition, % at 12.2 µM; 0.18% of 370,000 active; in the data active = inhibition above about 11%;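 also: 0% = median of compound wells on plate and 100% = full blocker control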
# proKLK7 act: activators of human kallikrein-7 zymogen; P49862; purified proKLK7, EDANS-DABCYL substrate fluorescence; 100% is mature enzyme control, 0% vehicle; activation, % at 7 µM; 0.9% of 370,000 active;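 active = activation above the mean of all tested compounds plus 3 SD, computed per campaign excluding outliers beyond control limits, cut at about 13% in these data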
# ADAM10 counter: counter-screen for ADAM17 exosite inhibitors: inhibitors of human ADAM10; 47% of 2,900 active; recombinant ADAM10, EDANS/DABCYL FRET peptide cleavage, 3 h; inhibition, % at 6.95 µM; shares compounds with ADAM17 inh;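 active = mean inhibition over the triplicate runs exceeds the activity threshold set in the earlier primary screen, cut at about 20% in these data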;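 also: 0% = DMSO wells and 100% = marimastat wells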
# ADAM17 confirm: human ADAM17 inhibition, confirmation | inhibition, % at 6.95 µM | recombinant ADAM17, EDANS/DABCYL QFRET peptide cleavage | shares compounds with ADAM17 inh | 65% of 2,900 active;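 active = mean inhibition across replicates above the hit cutoff set in the primary screen, cut at about 8.5% in these data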;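 also: 0% = DMSO wells and 100% = marimastat wells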
# * = called active by the depositor; · = no result shown; ! = a repeat was not active.
SMILES,ADAM10 inh,PLC-gamma1 inh,ADAM17 inh,PLC-beta3 inh,proKLK7 act,ADAM10 counter,ADAM17 confirm
Cc1ccccc1CN1CCCCC(NC(=O)c2cccc(C(F)(F)F)c2)C1=O (stereo not drawn),5.5,-1.3,1.9,1.8,0.5,·,·
CCSc1nsc(NC(=O)Nc2cccc(OC)c2)n1,10.3,6.5,10.8*,-1.4,0.0,15.3,14.1*
C=CC(=O)NC1CCCCN(CCC)C1=O (stereo not drawn),0.7,0.1,-2.0,-0.3,0.6,·,·
N#CCC(CNc1ncc(C(F)(F)F)cc1Cl)OC(=O)c1ccc(Cl)cc1 (stereo not drawn),15.9,1.4,8.7*,-0.3,0.7,35.0*,15.9*
CN1Cc2nnn(Cc3ccccc3)c2-c2cc(F)ccc2S1(=O)=O,-0.1,-2.6,-4.5,-0.5,-0.2,·,·
CC(C)c1ccc(NS(=O)(=O)c2ccc(-n3cccn3)cc2)cc1,11.5,0.1,9.1*,5.1,0.2,20.9*,12.1*
Cc1cccc(C)c1NC(=O)C1(C)CSCC(=O)N1CCc1ccc(O)cc1 (stereo not drawn),6.2,5.4,11.3*,7.2,0.1,-7.3,1.4
COC(=O)c1ccc(COc2ccccc2/C=N/NC(=O)c2cccnc2)cc1,4.6,2.4,8.7*,6.7,-12.6,16.3,7.0
Cc1ccccc1OCCCSc1nc2ccccc2[nH]1,18.6,0.6,8.8*,3.4,0.1,14.7,10.4*
C/C(Cl)=C/Cn1c(SCC(C)C)nc2c1c(=O)[nH]c(=O)n2C,2.1,4.2,-0.5,1.1,-0.1,·,·
Cc1ccc(C(=O)/C=C\C(=O)c2ccc(C)cc2)cc1,-5.8,3.2,-4.8,-1.8,0.1,·,·
COc1ccc(N2CCN(c3oc(COc4ccccc4Cl)nc3C#N)CC2)cc1,4.4,-1.1,-0.7,2.4,0.0,·,·
CCOC(=O)[C@]12CCCCC/C=C\1N(CCc1ccc(Cl)cc1)C(=O)[C@H]2CC(=O)NCc1ccc(C)o1,4.8,4.3,9.4*,4.2,0.3,5.2,3.4
CCCCOC(=O)c1ccc(NC(=O)Nc2ccc(OC)c(OC)c2)cc1,17.9,-1.2,11.7*,-2.9,-0.1,26.6*,12.5*
CCOC(=O)c1cccc(NC(=O)CN(c2ccc(OC)cc2)S(=O)(=O)c2c(C)noc2C)c1,11.5,2.1,3.7,3.7,-0.2,·,·
COC(=O)C1=C(C)N(c2cccc(C)c2)C(=O)/C1=C\c1cccs1,12.1,0.9,8.7*,-1.2,0.1,5.0,5.1
O=C(Nc1cccc(Cl)c1)c1csc([C@@H]2O[C@H](CO)[C@H](O)[C@H](O)[C@H]2O)n1,-1.2,0.5,-1.6,-4.6,-0.2,·,·
Cc1ccc(S(=O)(=O)NCC(c2ccco2)N2CCc3ccccc32)cc1 (stereo not drawn),4.1,-3.3,5.0,-6.8,0.3,·,·
CCn1c(SCC(=O)Nc2ccc(Cl)cc2)nc2nc3c(cc2c1=O)CCCC3,-2.8,5.6,-2.4,3.3,-0.2,·,·
O=C(CSc1nnc(COc2ccc(Cl)cc2)n1Cc1ccco1)Nc1cccc2ccccc12,16.1,-1.2,9.3*,2.2,0.1,36.2*,18.2*
COc1cc(NC(=O)c2cc(C)on2)cc(C(=O)Nc2cccc(C(F)(F)F)c2)c1,16.2,0.8,11.8*!,-0.7,0.1,33.6*,15.9*
Cc1noc(C)c1NC(=O)Nc1ccc2c(c1)C(=O)N([C@H](C)CO)C[C@H](C)[C@H](CN(C)C(=O)NC1CCCCC1)OCCCC[C@@H](C)O2,3.7,3.6,9.8*,2.5,0.3,26.5*,7.0
COc1ccc2c(c1)CNC2CS(=O)(=O)NCc1ccccc1 (stereo not drawn),-67.4,-25.1,-18.5,-33.8,-0.9,·,·
Cc1ccccc1NC(=O)c1[nH]cnc1C(=O)NN,7.0,9.2,13.0*,-4.6,-0.8,-1.9,-0.1
Cc1cc(Cl)ccc1OCCCC(=O)N1CCN(S(=O)(=O)c2ccccc2)CC1,12.7,7.3,9.9*,2.1,1.0,30.1*,15.8*
SMILES,ADAM10 inh,PLC-gamma1 inh,ADAM17 inh,PLC-beta3 inh,proKLK7 act,ADAM10 counter,ADAM17 confirm
CCCc1c(-c2ccc(F)cc2F)ncn1Cc1cccc(-c2ccccc2)c1,14.4,8.1,16.1*,8.2,-0.4,1.5,5.5
CC(=O)Oc1ccc(-c2cc3ccccc3oc2=O)cc1,-220.6,-57.7,-86.0,-90.5,-4.2,·,·
COc1ccc(NC(=O)CN2CCCC2c2cccs2)cc1S(=O)(=O)N1CCCCC1 (stereo not drawn),18.1,6.0,9.5*,3.0,0.2,3.4,1.5
Cc1ccc(NS(=O)(=O)c2ccc(C3CCCCC3)cc2)cc1,11.4,-0.4,8.9*,-3.2,-0.2,37.8*,18.3*
Cc1ccccc1C(=O)NC1CCN(CC(=O)Nc2ccccc2Cl)CC1,13.0,1.4,-2.0,-2.0,0.0,·,·
Cc1ccc2c(CN3CCOCC3)cc(=O)oc2c1C,-1.1,-1.8,-1.9,-5.1,0.4,·,·
COC(=O)C/C=C/[C@H](C)[C@@H](NC(=O)C(F)(F)F)c1ccccc1Br,-2.1,0.9,-3.6,2.1,-0.2,·,·
COC(=O)c1c(C)n(-c2ccc(OC)cc2)c2ccc(O)cc12,19.1,-1.4,12.2*,4.6,-0.6,14.1,11.5*
CCCN(CC(=O)Nc1ccccc1OC)C(=O)c1ccc2[nH]c3c(c2c1)CC(C)CC3 (stereo not drawn),7.6,-44.7,12.5*,-61.2,2.8,28.6*,16.3*
COc1ccccc1CCn1cnc(-c2ccccc2)c1CC(C)C,11.2,8.0,8.7*,6.9,0.1,17.9,9.1*
COc1cccc(CNC(=O)[C@H]2CCCN2)c1,-4.4,-4.8,-3.5,4.6,0.3,·,·
O=[N+]([O-])c1ccc(Cl)c(C2Nc3cccc4cccc(c34)N2)c1,32.5*,0.4,10.6*,1.8,-2.4,16.8,10.2*
Fc1cccc(CCN2C(=S)NC[C@@H]2CC2CCCCC2)c1,10.5,6.8,10.8*,6.4,0.0,19.2,6.9
Nn1c(SCC(=O)Nc2ccc(OCc3ccccc3)cc2)nnc1-c1cc(-c2ccc(Cl)cc2)n[nH]1,-5.7,0.3,-0.6,-1.2,0.2,·,·
COc1ccccc1NC(=O)Cn1nnc2sc3c(c2c1=O)CC(C)(C)OC3,-3.4,1.9,-2.2,-3.8,0.5,·,·
